The text below walks through data of PubChem BioAssay.

Calls of active or inactive are those of the source.

The assay can be described thus: optical density change of DRC41 E. coli – strain DRC41, OD650, 24 h, E. coli filamentation project, primary screen (AID 1093).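 Further: MC1000 strain lacking acrAB efflux and sulA so SOS filamentation is blocked; test concentration not given here.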 Conditions: E. coli DRC41 growth, higher = more signal, called active from +8 up or from −8 down.
In the case of `Cc1ccc(S[C@]2(C(=O)O)CC(=O)N(Cc3cc(C(F)(F)F)cc(C(F)(F)F)c3)[C@@H]2c2ccc(CO)cc2)cc1`, the z-score is -1.17 (inactive).

As to `CCOC(=O)[C@H]1[C@@H]2C(=O)N3CCC[C@H]3[C@H](O[Si](C(C)C)(C(C)C)C(C)C)[C@H]2C=C2CCN(S(=O)(=O)c3ccc(C)cc3)C[C@H]21`, the z-score was -0.717 (inactive).

Regarding `CO[C@H]1O[C@H](CO)[C@@H](OC(=O)Nc2ccccc2-c2ccccc2)[C@H](OC(=O)Nc2ccc3c(c2)OCO3)[C@H]1OC(=O)Nc1ccc2c(c1)OCO2`, the z-score was 2 (inactive).

For `COc1ccccc1CN1C(=O)c2ccccc2[C@@]2(Cc3ccccc3N(CC(F)(F)F)C2=O)[C@@H]1c1ccc(CO)cc1`, the z-score is 1.07 (inactive).

As to `CN(C)C(=O)[C@@]1(Cc2ccccc2CN=[N+]=[N-])N=C(c2ccc(OCCCO)cc2)O[C@H]1c1ccccc1CN=[N+]=[N-]`, the z-score was 0.0474 (inactive).

Regarding `COc1ccc(CCN2C(=O)[C@@]3(Cc4ccccc42)c2ccccc2C(=O)N(Cc2ccccc2OC)[C@H]3c2ccc(CO)cc2)cc1`, the z-score was 0.237 (inactive).

Turning to `O=C1C2C=CC(C(O)c3ccc(Br)cc3)N(Nc3ccccc3F)C2C(=O)N1c1ccccc1` (stereo unspecified), the z-score was 0.569 (inactive).

On to `C=CCC(OC(C)=O)[C@@H]1[C@@H](N(Cc2cccc3ccccc23)C(=O)Cc2ccc(OC)cc2)c2cc(OCCCO)ccc2N1C(=O)c1ccc2ccccc2n1` (stereo partly specified), for which the z-score was -0.558 (inactive).

Regarding `COC(=O)C(CC#Cc1ccc2c(c1)[C@]1(C(=O)N2)[C@H](c2ccccc2OCCO)N2[C@H](c3ccccc3)[C@H](c3ccccc3)OC(=O)[C@H]2[C@@H]1C(=O)NC[C@H](O)c1ccccc1)C(=O)OC`, the z-score was 0.282 (inactive).

Turning to `COc1ccc([Si](C)(C)[C@H]2[C@H](CCO)O[C@@]3(C(=O)N(Cc4cccc(N5C(=O)COc6ccccc65)c4)c4ccccc43)[C@@H]2C)cc1`, the z-score was 1.98 (inactive).

In the case of `CCCCCCc1nc(C2CC2)cc2c1[Si](C(C)C)(C(C)C)OC2`, the z-score is -0.772 (inactive).

On to `C=CCNC(=O)[C@@H]1[C@H]2C(=O)O[C@H](c3ccccc3)[C@H](c3ccccc3)N2[C@H](c2ccc(O)cc2)[C@@]12C(=O)N(C(=O)OCCOC)c1ccc(C#CC3(O)CCCCCC3)cc12`, for which the z-score was 1.23 (inactive).

As for `CC(CO)N1C(=O)[C@@H]2[C@H]3C(=O)OCC=C[C@H]3OC23C=CCN(Cc2ccccc2)C(=O)[C@@H]13` (stereo partly specified), the z-score is 2.31 (inactive).

Regarding `[N-]=[N+]=NCc1ccccc1C[C@@]1(C(=O)NCc2ccccc2)N=C(c2ccc(OCCCO)cc2)O[C@@H]1c1ccccc1N=[N+]=[N-]`, the z-score was 0.213 (inactive).

For `C=CCN1Cc2ccccc2[C@H]2OC(c3ccc(OCCCO)cc3)=N[C@@]2(CC=C)C1=O`, the z-score is 0.763 (inactive).

Turning to `Cc1cc(C)cc(N2C(=O)CSC2c2cccc([N+](=O)[O-])c2)c1` (stereo unspecified), the z-score is 1.58 (inactive).

In the case of `CCOc1cc(C(O)C2C=CC3C(=O)N(C)C(=O)C3N2Nc2ccccc2)ccc1O` (stereo unspecified), the z-score is -0.0866 (inactive).

Take `[N-]=[N+]=Nc1ccccc1C[C@]1(C(N)=O)N=C(c2ccc(OCCCO)cc2)O[C@H]1c1ccccc1N=[N+]=[N-]`: the z-score is -0.436 (inactive).

For `NC(=O)NCC#Cc1ccc2c(c1)[C@]1(C(=O)N2)[C@H](C(=O)O)[C@H]2C(=O)O[C@H](c3ccccc3)[C@H](c3ccccc3)N2[C@@H]1c1ccc(OCCO)cc1`, the z-score was 0.8 (inactive).

On to `CCCCCCc1nc(C2CC2)cc2c1[Si](C(C)C)(C(C)C)O[C@H]2c1ccccc1`, for which the z-score was -1.28 (inactive).

With `COc1cc2c(cc1OC)CN(C(=O)[C@@H]1[C@H]3C(=O)O[C@H](c4ccccc4)[C@H](c4ccccc4)N3[C@H](c3ccc(OCCO)cc3)[C@@]13C(=O)Nc1ccc(C#CC4(O)CCCCCC4)cc13)CC2`, the z-score is 2.32 (inactive).

Regarding `O=C1C[C@@](C(=O)NCCN2CCOCC2)(c2ccc([N+](=O)[O-])cc2)[C@@H](c2ccc(CO)cc2I)N1C1CCCCC1`, the z-score was 0.685 (inactive).

For the molecule `COC(=O)[C@@]1(Cc2ccc(F)cc2)[C@H]2c3cc(C(=O)N4CCCC4)n(CCc4ccc(O)c(O)c4)c3C[C@H]2CN1C(=O)c1ccccc1`, the z-score is -0.469 (inactive).

In the case of `CC(C)N1C(=O)C[C@@](C(=O)NCCCN(C)C)(c2ccc([N+](=O)[O-])cc2)[C@H]1c1ccc(CO)cc1`, the z-score is -1.41 (inactive).

For the molecule `COC(=O)C1=CC(CCCO)=CC(C2CC2)N(C)C=C1C(=O)OC` (stereo unspecified), the z-score is -0.705 (inactive).

With `COC(=O)c1c(CC[C@@H](CO)NC(=O)N2CCC[C@H]2Cn2cc(Cc3ccccc3)nn2)oc(C(C)=O)c1C(=O)OC`, the z-score was -0.0178 (inactive).

On to `O=C(N1CCCCC1)[C@@]1(CCS(=O)(=O)c2ccccc2)COC(c2ccc(OCCCO)cc2)=N1`, for which the z-score is 1.23 (inactive).

Take `CC1=C[C@@]2(CO)C(=O)[C@]3(CO3)[C@@H]1[C@H]1[C@]2(C)C=C(CO)C(=O)[C@]12CO2`: the z-score was 0.179 (inactive).

`CCCNC(=O)[C@@]1(c2ccc([N+](=O)[O-])cc2)CC(=O)N(C2CCCCC2)[C@@H]1c1ccc(CO)cc1`: the z-score is 0.824 (inactive).

Regarding `NC(=O)NCC#Cc1ccc2c(c1)[C@]1(C(=O)N2)[C@H](C(=O)NC[C@H](O)c2ccccc2)[C@H]2C(=O)O[C@H](c3ccccc3)[C@H](c3ccccc3)N2[C@@H]1c1ccc(OCCO)cc1`, the z-score was 1.63 (inactive).

Regarding `O=C1NC(=O)C2C1C=CC(C(O)CCc1ccccc1)N2Nc1ccc(Cl)cc1Cl` (stereo unspecified), the z-score was -0.748 (inactive).

Turning to `CCCCC=C[C@@H](NC(=O)c1ccc(-c2ccccc2)cc1)c1ccccc1`, the z-score is -0.444 (inactive).

As for `COc1ccc([Si](C)(C)[C@@H]2[C@@H](CC(=O)N(CCO)Cc3ccccc3)O[C@]3(C(=O)N(Cc4cccc(N5CCOC5=O)c4)c4ccccc43)[C@H]2C)cc1`, the z-score was 1.37 (inactive).

In the case of `CC(C)N1CC=CC23O[C@@H]4C=CCOC(=O)[C@@H]4[C@H]2C(=O)N(CCCO)[C@@H]3C1=O` (stereo partly specified), the z-score was 2.67 (inactive).

In the case of `C=CCNC(=O)[C@H]1[C@@H]2C(=O)O[C@@H](c3ccccc3)[C@@H](c3ccccc3)N2[C@@H](c2ccc(O)cc2)[C@]12C(=O)N(C(=O)OCCOC)c1ccccc12`, the z-score was 0.507 (inactive).

With `O=C1OCC=C[C@H]2OC34C=CCN(c5ccc(Cl)cc5)C(=O)[C@H]3N(CCO)C(=O)[C@@H]4[C@@H]12` (stereo partly specified), the z-score is -0.297 (inactive).
